Data taken from PubChem BioAssay AID504333 (National Center for Advancing Translational Sciences (NCATS), 2011).
The campaign covered roughly 360,000 compounds. About 16,000 (4.4%) were called active. About 9% were inconclusive and are not listed. This excerpt belongs to a sample that is enriched for actives. Values without a mark were called inactive. Calls follow the shape of the dose curve; as a rule, active = well fitted inhibition curve with a large enough effect; inconclusive = small, poorly fitted or top-dose-only effect; inactive = no such curve, though single readings can be large or run the other way.

Biological target: Bromodomain adjacent to zinc finger domain protein 2B (Homo sapiens) (UniProt Q9UIF8)
Sequence (Q9UIF8 whole entry, looked up, the tested form may be a part): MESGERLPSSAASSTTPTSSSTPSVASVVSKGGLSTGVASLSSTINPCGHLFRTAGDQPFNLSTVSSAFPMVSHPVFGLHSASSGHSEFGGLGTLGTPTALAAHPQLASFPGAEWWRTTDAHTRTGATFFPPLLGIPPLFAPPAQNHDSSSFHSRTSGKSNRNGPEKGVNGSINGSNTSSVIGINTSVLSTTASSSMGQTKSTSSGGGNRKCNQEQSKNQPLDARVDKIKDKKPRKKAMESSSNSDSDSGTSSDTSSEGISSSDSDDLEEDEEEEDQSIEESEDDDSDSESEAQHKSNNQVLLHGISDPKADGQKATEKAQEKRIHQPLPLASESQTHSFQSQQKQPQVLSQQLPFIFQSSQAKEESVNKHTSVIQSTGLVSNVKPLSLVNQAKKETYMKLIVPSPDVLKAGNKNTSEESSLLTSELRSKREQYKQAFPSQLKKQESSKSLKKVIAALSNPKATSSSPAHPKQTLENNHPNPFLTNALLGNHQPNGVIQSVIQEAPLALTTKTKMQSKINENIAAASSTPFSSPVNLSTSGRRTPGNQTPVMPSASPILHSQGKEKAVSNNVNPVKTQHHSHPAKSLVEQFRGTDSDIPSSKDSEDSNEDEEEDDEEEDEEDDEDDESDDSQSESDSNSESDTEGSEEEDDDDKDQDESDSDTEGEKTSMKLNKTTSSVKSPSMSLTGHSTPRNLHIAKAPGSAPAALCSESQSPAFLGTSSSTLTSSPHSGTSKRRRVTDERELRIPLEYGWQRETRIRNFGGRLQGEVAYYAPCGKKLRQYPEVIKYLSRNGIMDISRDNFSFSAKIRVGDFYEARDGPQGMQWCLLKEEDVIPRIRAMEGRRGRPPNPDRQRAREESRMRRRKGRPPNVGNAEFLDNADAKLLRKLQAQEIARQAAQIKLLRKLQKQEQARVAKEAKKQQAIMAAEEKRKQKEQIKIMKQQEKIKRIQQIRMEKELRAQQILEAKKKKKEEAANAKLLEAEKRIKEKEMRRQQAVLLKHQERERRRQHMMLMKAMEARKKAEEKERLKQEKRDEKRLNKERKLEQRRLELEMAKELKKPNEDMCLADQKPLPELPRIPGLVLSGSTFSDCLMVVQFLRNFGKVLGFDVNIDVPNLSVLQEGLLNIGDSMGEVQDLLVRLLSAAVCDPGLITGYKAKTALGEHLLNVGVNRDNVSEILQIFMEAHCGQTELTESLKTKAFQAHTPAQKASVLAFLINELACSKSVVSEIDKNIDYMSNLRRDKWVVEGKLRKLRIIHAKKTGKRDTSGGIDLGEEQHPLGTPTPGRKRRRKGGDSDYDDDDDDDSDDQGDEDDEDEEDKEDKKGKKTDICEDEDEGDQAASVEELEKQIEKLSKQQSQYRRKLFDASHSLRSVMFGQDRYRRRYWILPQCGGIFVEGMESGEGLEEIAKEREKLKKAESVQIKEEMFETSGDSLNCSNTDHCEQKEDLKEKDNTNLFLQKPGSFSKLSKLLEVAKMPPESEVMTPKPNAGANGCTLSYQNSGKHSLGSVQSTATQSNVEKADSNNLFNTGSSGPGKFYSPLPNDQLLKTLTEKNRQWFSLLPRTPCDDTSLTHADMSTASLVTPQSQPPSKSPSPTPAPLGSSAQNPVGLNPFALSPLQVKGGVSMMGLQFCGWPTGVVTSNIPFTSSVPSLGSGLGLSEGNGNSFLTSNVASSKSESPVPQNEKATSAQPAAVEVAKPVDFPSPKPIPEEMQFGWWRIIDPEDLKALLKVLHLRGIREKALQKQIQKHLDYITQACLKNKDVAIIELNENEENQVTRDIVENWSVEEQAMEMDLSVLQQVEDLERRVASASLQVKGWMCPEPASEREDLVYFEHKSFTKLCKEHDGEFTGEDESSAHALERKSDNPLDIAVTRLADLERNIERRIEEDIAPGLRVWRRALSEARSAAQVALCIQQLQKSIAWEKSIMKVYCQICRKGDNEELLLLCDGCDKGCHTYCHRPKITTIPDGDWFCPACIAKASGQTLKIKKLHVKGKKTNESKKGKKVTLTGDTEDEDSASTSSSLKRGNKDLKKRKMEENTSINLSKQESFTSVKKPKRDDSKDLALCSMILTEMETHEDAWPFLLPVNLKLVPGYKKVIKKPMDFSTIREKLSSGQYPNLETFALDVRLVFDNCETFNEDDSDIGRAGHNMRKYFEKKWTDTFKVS
Experiment: qHTS Assay for Inhibitors of BAZ2B; also: nearly all actives have a fitted effect of over 60% in size
Conditions: AlphaScreen BAZ2B-H3K14Ac peptide displacement; series mostly up to 114 µM; activity change, negative = inhibition: at the top concentration
Outline: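 Multi-concentration screen (max 110 uM) measuring displacement of acetylated histone H3 peptide from BAZ2B by AlphaScreen, using 50 nM protein, 50 nM peptide and 10 ug/mL streptavidin donor plus Ni-chelate acceptor beads.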
% is scaled to controls: 0 for no effect and ±100 for the full control effect; potency is read from the fitted curve at half-maximal effect.

| Compound | activity change, negative = inhibition | Potency |
| --- | --- | --- |
| C/C(=N\NC(N)=S)c1cccnc1 | -1.17% |  |
| O=C(Nc1cc(C(F)(F)F)ccc1Cl)c1ccc2c(c1)CCN2S(=O)(=O)c1ccccc1 | -1.09% |  |
| CCc1ccc(NC(=O)c2nn(-c3ccc(C)cc3)c(=O)n(C)c2=O)cc1 | -15.6% |  |
| COc1ccccc1NC(=O)CN(c1ccccc1OC)S(=O)(=O)c1ccccc1 | -1.7% |  |
| CC(=O)Nc1ccc(S(=O)(=O)N2CCN(c3ccccc3)CC2)cc1 | 0.312% |  |
| O=C(CCc1ccccc1)NCCc1cccs1 | 13.8% |  |
| CC[C@H](C)[C@@H](C(=O)N1CCNCC1)n1cc([C@@H](N)Cc2ccc(O)cc2)nn1 | -27.4% |  |
| CCN(C(=O)Cn1cnc2sc(C)c(S(=O)(=O)N3CCN(c4ncccn4)CC3)c2c1=O)c1ccccc1F | -1.72% |  |
| CCC(C)NC(=O)CSC1=Nc2ccccc2C2=NC(CCC(=O)NCc3ccco3)C(=O)N12 (centres undefined) | -4.77% |  |
| COc1cc(C(=O)Nc2ccc(-n3c(C)nc4ccccc4c3=O)cc2)cc(OC)c1OC | -14.7% |  |
| Cc1cccc(CSc2nc3ccncc3n2Cc2ccc(C(=O)O)cc2)c1 | -4.88% |  |
| NS(=O)(=O)c1ccc(NC(=O)COc2ccc(S(=O)(=O)NC3CCCCC3)cc2)cc1 | 0.548% |  |
| CCCC(=O)Nc1cc(C(=O)NCc2ccc(OC)cc2)ccc1S(=O)(=O)c1ccc(Cl)cc1 | 7.79% |  |
| COc1ccc(Cl)cc1NC(=O)CN(C)Cc1ccc(OC)c(OC)c1 |  | 20 µM (active) |
| COc1ccc(S(=O)(=O)Nc2cc3c(C(=O)OC(C)C)c(C)oc3c3ccccc23)cc1 | -13.1% |  |
| CCOC(=O)N1CCc2c(sc3c2C(=O)NC(c2ccccc2F)N3)C1 (centres undefined) | -8.51% |  |
| COc1ccc(C2=NC3(CCCCC3)N(CC(=O)Nc3ccc(C(C)C)cc3)C2=O)cc1 | -0.108% |  |
| Cc1cc(C)c(NC(=O)Cn2c(SCC(=O)NCc3ccccc3)nc3ccccc32)c(C)c1 | -19.9% |  |
| CCOc1ccccc1NC(=O)Cc1cccs1 |  | 50.1 µM (active) |
| CCOc1ccc(C(=O)c2cn(Cc3ccc(F)cc3)c3ccc(F)cc3c2=O)cc1 | -19.7% |  |
| Oc1ccccc1-c1nc(/C=C/c2ccc(F)cc2)no1 | 2.43% |  |
| O=c1[nH]n2c(-c3ccccc3)nc(O)c2c2ccccc12 | -1.83% |  |
| O=C(CSc1ccccc1)Nc1ccc(C(=O)Nc2cccc(O)c2)cc1 | 3.89% |  |
| CC1CC(c2ccccc2)n2nc(NC(=O)c3cccs3)nc2N1 (centres undefined) |  | 79.4 µM (active) |
| CC(C)CCN(C(=O)Nc1ccc(Cl)c(Cl)c1)C(C)c1cccs1 (centres undefined) | 72% |  |

| Compound | activity change, negative = inhibition | Potency |
| --- | --- | --- |
| N#C/C(=C\c1ccc(O)c(O)c1)C(=O)NCc1ccccc1 |  | 12.6 µM (active) |
| CCOC(=O)N1CCN(C(=O)CSc2nc(=O)n3cccc(C)c3n2)CC1 | 8.46% |  |
| CN(C)CCOc1cccc(Br)c1 |  | 44.7 µM (active) |
| CC(C)(C)c1ccc(NC(=O)COC(=O)CCc2nc3ccccc3c(=O)[nH]2)cc1 | -28.6% |  |
| c1ccc(C2=Nc3cccc4cccc(c34)N2)cc1 | -31.3% |  |
| O=C1CCCC(O)=C1N=Nc1ccc(S(=O)(=O)N2CCOCC2)cc1 |  | 79.4 µM (active) |
| COc1ccccc1N(CC(=O)N/N=C(\C)c1ccccc1O)S(=O)(=O)c1ccc(C)cc1 |  | 50.1 µM (active) |
| O=C(COc1ccc(Cl)cc1)Nc1ccccc1OCc1cc(=O)n2ccccc2n1 | 3.37% |  |
| CCCN(C(=O)Cn1ncc2c([nH]c3ccc(C)cc32)c1=O)c1ccccc1C | 1.79% [at 57.1 µM] |  |
| Cc1nnc(N/N=C/c2ccccn2)[nH]c1=O |  | 39.8 µM (active) |
| COc1cc(C2c3c(oc4ccccc4c3=O)C(=O)N2c2nc(C)c(C)s2)ccc1O (centres undefined) | 1.61% |  |
| Cc1ccc(Cl)cc1N(C)C(=O)C1CCCN(c2ncnc3onc(-c4ccc(F)cc4)c23)C1 (centres undefined) | 3.17% [at 57.1 µM] |  |
| O=C(CSc1oc(-c2ccccc2)nc1S(=O)(=O)c1ccc(Br)cc1)NC1CCCCC1 | 5.24% |  |
| CCOC(=O)N1CCc2c(sc3c2c(=O)n(Cc2ccccc2)c(=O)n3CC(=O)Nc2cccc(C)c2)C1 | 3.88% |  |
| CCOc1ccc(CNC(=O)Cn2cc3c(n2)-c2c(oc(C(=O)N4CCCC4)c2C)CC3)cc1 | -26.1% |  |
| CC(C)(C)OC(=O)N1CCC(c2c(C(=O)N3CCN(c4cccc(Cl)c4)CC3)cnn2-c2cccc(Cl)c2)CC1 | 2.35% [at 57.1 µM] |  |
| CCOC(=O)c1ccc(NC2=CC(c3ccc(OCC)cc3)N(c3ccc(C(=O)OCC)cc3)C2=O)cc1 (centres undefined) | -14.4% |  |
| O=C(CCCl)Nc1ccc(S(=O)(=O)NCc2ccco2)cc1 | -31% |  |
| Cc1ccccc1CNC(=O)CCCn1nc(C)c2sc3ccccc3c2c1=O | -3.88% |  |
| O=C(CN1CCCCCC1)NCCN1C(=O)S/C(=C\c2ccccc2Cl)C1=O | -16% |  |
| CCOC(=O)c1c(NC(C)=O)c2c3c(sc2n1Cc1c(C)cc(C)cc1C)CCCC3 | 0.347% |  |
| CCn1cc2nc(SCc3ccccc3Cl)n(CCc3ccccc3)c(=O)c2n1 | -16.7% |  |
| C/C(=C/c1ccccc1)C(=O)N1CCN(c2ccccc2)CC1 |  | 56.2 µM (active) |
| CC(C)(C)c1cc(C(=O)N/N=C/c2ccc([N+](=O)[O-])s2)n[nH]1 | -1.13% |  |
